From PubChem
Sm TGR inh – S. mansoni TGR enzyme inhibition; Q962Y6; purified TGR, DTNB reduction, TNB absorbance 405 nm; Potency, µM (top dose mostly 114 µM), for inactives: at the highest dose activity change, negative = inhibition, usual class: inhibitors; actives 3% (n = 360,000); AID 485364; active = well fitted inhibition curve with a large enough effect; inconclusive = small, poorly fitted or top-dose-only effect; inactive = no such curve, though single readings can be large or run the other way; note: potency is the fitted concentration of half-maximal effect; % is set by controls: 0 for no effect and ±100 for the full control effect; nearly all actives have a fitted effect of over 60% in size
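First, TGR (20 nM dispensed) and NADPH were mixed with compound. Second, a 15 min room-temperature incubation followed. Third, further NADPH and then DTNB were added to start the reaction. Finally, TNB absorbance was monitored kinetically.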
Cycloheximide cs – counter-screen for Shiga toxin inhibitors: cycloheximide protein synthesis inhibition; cell reporter, cycloheximide protein synthesis inhibition counterscreen; max response, %; actives 12% (n = 300,000); AID 2314; in the data active = max response mostly above about 13%, no sharp cut-off; inactive = mostly below about 14%; note: read at 38.3 µM for the half of the compounds with a filed dose; 0% is about no effect
FMDV antiviral – blocks foot and mouth disease virus; actives 1.2% (n = 410,000); FMDV antiviral cell-based qHTS; AID 1159524; Potency, µM (titrated, usually from 57.9 µM), inactives show at the top dose activity change, negative = inhibition, usual class: inhibitors; calls by dose curve; tested in HEK293T cells; note: read-out not given here; potency is the fitted concentration of half-maximal effect; % is set by controls: 0 for no effect and ±100 for the full control effect; nearly all actives have a fitted effect of over 45% in size
Shiga toxin inh – blocks Shiga toxin action in Vero cells. Vero cells, Shiga toxin protein synthesis inhibition reporter. inhibition, % at 38.7 µM. actives 9.2% (n = 290,000); in the data active = inhibition mostly above about 28%, no sharp cut-off; inactive = mostly below about 43%; note: 0% is about no effect
The depositor's hits bear a star; ? = inconclusive; . = not tested or not shown; + = active, no number; [ ] = another dose, or the depositor's remark. An excerpt weighted towards active compounds, which were near 12% of everything screened.

SMILES	Sm TGR inh	Cycloheximide cs	FMDV antiviral	Shiga toxin inh
O=C1c2[nH]nc(-c3ccccc3O)c2C(c2ccc(F)cc2)N1CCO (stereo not given)	6.7%	.	0.0%	.
Cc1ccc(NC(=O)CN2C=NS(=O)(=O)c3ccccc32)cc1	-1.2%	.	35.1%	.
CCOc1ccc(OCC)c(NC(=O)C2C3C=CC(O3)C2C(=O)NCc2ccco2)c1 (stereo not given)	50.1µM*	8.4	25.1%	16.6
Cc1cc(C)c(S(=O)(=O)N2Cc3ccccc3-n3nncc3C2)c(C)c1	.	.	22.4µM*	.
O=C(Nc1cccc(-c2csc(Nc3ccc(Cl)cc3)n2)c1)c1cc([N+](=O)[O-])cc(C(F)(F)F)c1	5.6%	3.9	?	3.8
CC(=O)Nc1nonc1-c1nc2ccccc2n1Cc1ccccc1Br	5.7%	.	?	.
COCCOC(=O)c1[nH]c2c(c1C)C(=O)C(C(=O)OC)C(C)C2 (stereo not given)	0.0%	33.7*	62.9%	74.0*
COc1ccc2c(c1)c1c(c(=O)n(Cc3ccccc3)c(=O)n1CC(=O)Nc1ccccc1OC)n2C	1.0%	.	6.3%	.
Cc1ccc(C(=O)NCc2ccccc2)cc1Br	-7.2%	17.1*	37.8%	24.1
CCN(CC)S(=O)(=O)c1ccc2nc(NC(=O)c3ccco3)sc2c1	-15.0%	29.0*	15.0%	77.6*
Cc1ccc(NC(=O)CSc2nc3ccc(NC(=O)c4ccco4)cc3s2)c(C)c1	-4.4%	.	-24.6%	.
CCOC(=O)/C(C#N)=C/c1c[nH]c2ccccc12	4.6%	28.4*	6.6%	80.9*
O=C1CC(N2CCc3ccccc32)C(=O)N1c1ccc(F)cc1 (stereo not given)	-1.4%[57.1 µM]	1.8	7.4%	9.4
Cc1ccc(NC(=O)Nc2cn(C)c(=O)c3ccccc23)c(Cl)c1	4.4%	.	?	.
CC(C)Cn1c(=O)c2sccc2n2c(CCCC(=O)NCC(C)c3ccccc3)nnc12 (stereo not given)	2.4%	.	-17.3%	.
COc1ccc(-c2ccc(-c3noc(-c4ccccc4)n3)c(OC)n2)cc1	5.7%	0.9	0.3%	-4.2
COc1ccc2oc(=O)c(C(=O)NCc3ccc4c(c3)OCO4)cc2c1	0.3%	-4.2	-5.9%	18.4
COc1cccc(C(=O)Nc2ccccc2OCc2cc(=O)n3cc(C)ccc3n2)c1	-3.2%	.	-20.4%	.
N=c1c(S(=O)(=O)c2ccccc2)cc2c(=O)n3ccccc3nc2n1CCCN1CCOCC1	15.8µM*	-2.8	8.8%	-1.7
O=C(CCC1N=C2c3ccccc3N=C(SCc3ccc(F)cc3)N2C1=O)NCc1ccc(F)cc1 (stereo not given)	9.9%	.	-33.4%	.
CN(C)c1oc(/C=C/c2ccccc2)nc1C#N	-2.9%	44.2*	8.3%	48.1*
Nc1cccc(-c2nc3ccc(C(=O)c4ccccc4)cc3[nH]2)c1	7.8%	33.4*	22.5%	61.4*
O=C(O)c1cccc(CSc2ncn[nH]2)c1	2.8%	7.6*	3.3%	24.5
CCOc1ccc(N(C(C)C(=O)NCc2ccco2)S(C)(=O)=O)cc1 (stereo not given)	44.7µM*	-2.7	.	-12.6
CCN(CC)S(=O)(=O)c1ccc2nc(NC(=O)c3ccccc3OC)sc2c1	-2.2%	.	?	.
SMILES	Sm TGR inh	Cycloheximide cs	FMDV antiviral	Shiga toxin inh
Cc1cc(C)cc(NC(=O)C(=O)NCC(c2ccc3c(c2)OCO3)N2CCOCC2)c1 (stereo not given)	-1.4%	.	-20.6%	.
CSc1ccccc1OCc1cc(C(=O)N(C)C2CCCc3ccccc32)no1 (stereo not given)	?	34.9	43.5%	50.4*
CS(=O)(=O)N1N=C(c2ccco2)CC1c1ccccc1 (stereo not given)	?	-2.0	11.6%	-2.0
COc1cccc(C2CC(=O)N3CN(c4cccc(Cl)c4C)CSC3=C2C#N)c1OC (stereo not given)	0.0%	-7.0	-5.1%	-14.8
O=C(CSc1nc2ccccc2nc1Cc1ccc(F)cc1)Nc1ccc2c(c1)OCO2	2.7%	.	4.9%	.
CC(=O)NN1C(=O)c2ccccc2NC1c1ccco1 (stereo not given)	0.2%	10.9	-16.7%	17.3
Cc1ccc(C(=O)NCc2ccccn2)c(Cl)c1	0.0%	30.9*	63.6%	62.8*
CC(C)Oc1ccc(C(=O)NCc2ccco2)cc1	?	29.1*	40.7%	38.1*
COc1ccc(C(=O)ON=C2C=C(C)C(=O)C(C)=C2)cc1	-0.8%	-1.1	1.5%	0.4
COc1ccccc1N1CCN(C(c2ccc(F)cc2)c2nnnn2C(C)C)CC1 (stereo not given)	-24.3%	-6.6	-3.6%	-8.5
CN1CCN(/N=C/c2nc(-c3cccc([N+](=O)[O-])c3)n3ccccc23)CC1	-15.7%	10.7	?	13.0
N#Cc1c(-c2ccco2)c2c([nH]c1=S)CCCC2	2.82µM*	2.3	-7.9%	-4.4
Cc1nn(C(=O)c2ccccc2)c(C)c1Sc1ccc(Cl)cc1	6.4%	.	28.2µM*	.
CCc1ccc(-c2csc3ncn(CC(=O)NCc4ccco4)c(=O)c23)cc1	-21.6%	14.9*	-28.5%	30.1*
Nc1nonc1N/N=C\c1ccccc1	10.9%	-4.7	70.0%	4.7
COC(=O)c1c(NC(C)=O)sc(C(=O)Nc2ccccc2F)c1C	.	6.9	35.3%	12.8
NC(=O)COc1ccc2cc(-c3ccccc3)c(=O)oc2c1	-8.7%	31.9*	60.3%	62.1*
CC(C)(C)C1=C(C#N)C(c2ccc3c(c2)OCO3)C(C#N)=C(N)O1 (stereo not given)	2µM*	8.7	-1.6%	6.4
CCCCOc1ccc(C2CC(=O)N(C)C2=O)cc1 (stereo not given)	1.0%	20.5*	2.3%	31.7*
COP(=O)(OC)C(Nc1ccc(C)cc1)c1ccc([N+](=O)[O-])cc1 (stereo not given)	1.3%	44.0*	40.4%	24.6*
COc1cc(CN2CCCCCC2)c([N+](=O)[O-])cc1OC	-1.9%	-0.8	-2.8%	-13.7
Cc1ccc(C)c(N(C)C(=O)c2cc3c(s2)-c2ccccc2OC3)c1	-6.4%	.	-18.7%	.
COc1ccccc1C(=O)Nc1ccc(C(=O)c2ccccc2)cc1	.	27.3*	?	61.9*
Cc1cccc(N(C)c2nc3ccccc3c3nnc(C)n23)c1	7.6%	.	-7.6%	.
O=C(Nc1ccc(OC(F)(F)F)cc1)c1cccc(-n2cnnn2)c1	10.0%	.	-5.8%	.
SMILES	Sm TGR inh	Cycloheximide cs	FMDV antiviral	Shiga toxin inh
CCOc1ccc(NC(=O)COC(=O)c2ccc3c(c2)C(=O)N(CCc2ccccc2)C3=O)cc1	-7.7%	18.7*	30.8%	65.5*
CCc1ccc(S(=O)(=O)c2cn(Cc3ccccc3)c3cc(F)c(F)cc3c2=O)cc1	-1.7%	.	9.0%	.
COc1ccc(CCn2c(N)c(C(=O)NCc3ccco3)c3nc4ccccc4nc32)cc1OC	15.8µM*	11.6	.	18.4
COc1ccc(N2CC(NC(=O)c3cc4ccccc4o3)CC2=O)cc1OC (stereo not given)	3.6%	.	-19.4%	.
CCOC(=O)c1cc(C(=O)Nc2ccccc2F)nn1C	-30.9%	37.2*	7.9%	72.0*
CCOc1ccc(NC(c2ccccc2)P(=O)(OC)OC)cc1 (stereo not given)	15.8µM*	11.9	-1.2%	25.7*
Cc1cccc(Oc2ccc(N)cc2)c1	-17.6%	31.3*	0.0%	42.8
O=C(OCC(F)(F)F)c1cccc(COc2ccc3ccccc3c2)c1	6.7%	82.3*	?	139.9*
Cc1cc(OCC(=O)O/N=C(\N)c2ccccc2)ccc1Cl	-9.6%	14.2	31.6%	19.5
Cc1cc(C)n2nc(-c3ccc(F)cc3)nc2n1	1.1%	24.1*	41.9%	84.3
